DRD3 antagonist: D3 dopamine receptor (human) antagonism | D3R cells, DiscoveRx beta-arrestin luminescence, antagonist mode; hits give low values | P35462 | max response, negative = inhibition, % | 360,000 tested, 2.5% active; in the data active means max response below about -50%; inconclusive means no clear call, values can overlap the other calls; further: on the % scale 0 is the no-effect control and ±100 the full control effect
Target sequence (P35462 whole entry, looked up): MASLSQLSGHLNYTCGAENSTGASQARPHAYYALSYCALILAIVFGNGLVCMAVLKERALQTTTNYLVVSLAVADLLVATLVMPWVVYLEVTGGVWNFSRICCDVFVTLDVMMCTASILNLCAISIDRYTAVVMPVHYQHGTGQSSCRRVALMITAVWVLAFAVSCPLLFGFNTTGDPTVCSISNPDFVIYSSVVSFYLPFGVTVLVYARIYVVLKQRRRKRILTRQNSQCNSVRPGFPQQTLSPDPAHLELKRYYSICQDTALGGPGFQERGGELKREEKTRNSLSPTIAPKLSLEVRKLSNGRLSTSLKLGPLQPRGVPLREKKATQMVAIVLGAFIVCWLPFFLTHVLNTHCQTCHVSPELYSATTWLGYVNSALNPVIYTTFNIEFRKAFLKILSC
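Cells plated overnight at 1500 cells/well, then exposed to library compounds with dopamine controls for 90 minutes at 37 degrees C. DiscoveRx reagent added for 30–60 minutes at room temperature; luminescence read, quantitative HTS format.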
RGS4 inh: blocks human RGS4-accelerated GTP hydrolysis | Transcreener GDP fluorescence polarization, RGS4-accelerated GTP hydrolysis | 390,000 tested, 0.039% active | Potency, µM (highest dose often 114 µM), inactives show top-dose activity change, negative = inhibition, actives largely listed as inhibitors | P49798; active means well fitted inhibition curve with a large enough effect; inconclusive means small, poorly fitted or top-dose-only effect; inactive means no such curve, though single readings can be large or run the other way; further: potency means the concentration at half of the fitted maximal effect; on the % scale 0 is the no-effect control and ±100 the full control effect; nearly all actives have a fitted effect of over 75% in size
Target sequence (P49798 whole entry, looked up): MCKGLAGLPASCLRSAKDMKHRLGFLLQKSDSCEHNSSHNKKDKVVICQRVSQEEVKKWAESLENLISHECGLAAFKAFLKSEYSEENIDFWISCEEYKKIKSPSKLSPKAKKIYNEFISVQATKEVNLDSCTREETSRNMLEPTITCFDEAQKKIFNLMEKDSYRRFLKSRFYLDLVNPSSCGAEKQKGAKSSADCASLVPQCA
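MLSMR compounds (23 nl, pin-transferred) preincubated 10 min at room temperature with a 500nM (2x) first reagent, then RGS4 at 900nM (2x) plus Transcreener GDP mix added; fluorescence polarization (620/688 nm) read before and after 90 min at 30 °C.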
D3 ag: D3 dopamine receptor (human) agonism; P35462; D3R DiscoveRx beta-arrestin cells, luminescence, 90 min; max activation, %; 410,000 tested, 0.58% active; in the data active means max activation above about 30%; further: 0% is about no effect
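Agonist-mode cell screen: cells plated at 1500/well and incubated overnight at 37 °C, then exposed to library compounds for 90 min at 37 °C. Detection reagent was added for 30–60 min at room temperature, and luminescence was read.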
uPA surface inh: blocks generation of uPA at the cell surface | Potency, µM (top dose mostly 38.3 µM), without a hit: at the top dose activity change, negative = inhibition, hits mostly inhibitors | cell surface uPA generation assay, qHTS | 330,000 tested, 0.31% active; active means well fitted inhibition curve with a large enough effect; inconclusive means small, poorly fitted or top-dose-only effect; inactive means no such curve, though single readings can be large or run the other way; tested in mouse RAW 264.7 cells; further: potency means the concentration at half of the fitted maximal effect; on the % scale 0 is the no-effect control and ±100 the full control effect; nearly all actives have a fitted effect of over 55% in size
* hit, by the source's call; ? = inconclusive; . = no result shown; [ ] = another dose, or the depositor's remark. This is a sample that favours compounds with a hit; in the whole collection about 3.1% have one here.

SMILES	DRD3 antagonist	RGS4 inh	D3 ag	uPA surface inh
CCOC(=O)CN1C(C(=O)c2ccccc2)=C(OC(=O)c2ccccc2)c2ccccc2S1(=O)=O	.	-9.7%	49.5*	.
OCCC1CN(Cc2cc3ccccc3o2)CCN1Cc1ccc(F)cc1 (configuration not stated)	?	24.6%	-23.2	16.4%
OCC(S)CS (configuration not stated)	.	.	-8.0	.
Cc1nn(C)c(C)c1S(=O)(=O)N(CC(=O)N1CCN(c2ccccc2)CC1)c1ccc(C(C)C)cc1	.	-19.1%	-7.5	.
OCC[C@H]1C[C@H](O)[C@@H](O)[C@]2(Cc3ccccc3O2)O1	-67.8*	9.8%	1.7	4.1%
c1cc2c(cc1CN1CCOCC1)OCO2	0.0	14.8%	-27.7	-23.7%
CCN(CCCNC(=O)c1cc2c(-c3cccc(OC)c3)nn(C)c2s1)Cc1ccccc1	-53.9*	15.8%	-19.8	-6.9%
C[C@@H](O)[C@H](N)C(=O)O	.	.	2.2	.
CC(C)CC1NC(=O)c2cc3ccccc3cc2-n2c1nc1ccc(F)cc1c2=O (configuration not stated)	-57.9*	.	-7.4	.
COc1ccc(NC(=O)c2ccco2)cc1NC(=O)C(C)(C)Oc1ccc(Cl)cc1	.	-18.6%	-0.4	.
CCC(C(=O)NCCCN(CC)Cc1ccccc1)n1nc(C)c2sc3ccccc3c2c1=O (configuration not stated)	-83.7*	-0.4%	-7.3	?
CC(=O)CSc1nsc(SCC(C)=O)c1C#N	-69.1*	-20.7%	-6.3	3.2%
O=S1(=O)N=C(N2CCN(Cc3ccccc3)CC2)c2ccccc21	-18.1	-5.1%[11.4 µM]	-3.8	-2.8%
O=C1c2cc(S(=O)(=O)NCCCO)ccc2-c2ccc(S(=O)(=O)NCCCO)cc21	-50.8*	1.8%	2.0	3.3%
COCCn1c(=O)[nH]c2cc(C(=O)NCCCN3CCN(c4ccc(F)cc4)CC3)ccc2c1=O	?	9.5%	-8.0	0.6%
CCN1CCN(c2ncc(C(=O)N3CCCc4ccccc43)c3ccccc23)CC1	-68.8*	-6.5%	3.8	-3.1%
COc1ccc(N2CCN(C(=O)CN=C3NS(=O)(=O)C(c4ccc(C)cc4)=C3C)CC2)cc1	-79.1*	-24.8%	-8.3	-7.9%
O=C(O)CCCN1C(=O)/C(=C\C(Cl)=C\c2ccccc2)SC1=S	?	-112.6%	-3.1	5.01µM*
COc1ccc(N2CCN(CCCNC(=O)Cn3c(-c4cccs4)cc4ccccc43)CC2)cc1	.	-10.3%	31.6*	.
N#Cc1cccc(NC(=O)C2CCN(c3nc(-c4ccc(Cl)cc4)no3)CC2)c1	.	-14.6%	-14.3	.
COc1ccc(-c2cc(=O)c3cc(OC)ccc3[nH]2)cc1	6.0	5.8%	-9.5	?
COc1cc(C)c(S(=O)(=O)N2CCOCC2)cc1C(C)C	-88.3*	2.8%	3.1	-1.3%
COC(=O)CN1C(C(=O)c2ccccc2)=C(OC(=O)c2ccc(F)cc2)c2ccccc2S1(=O)=O	.	10.7%	-6.8	.
CN(C)CCn1c(NC(=O)c2ccc(Cl)cc2)nc2ccccc21	-57.2*	-10.2%	-24.2	-13.2%
CN(Cc1ccccc1)c1nc2c(S(=O)(=O)c3ccccc3)nnn2c2ccsc12	.	1.9%	-14.9	.
SMILES	DRD3 antagonist	RGS4 inh	D3 ag	uPA surface inh
CCC(Sc1ccc2nnc(-c3ccc(F)cc3)n2n1)C(=O)OC (configuration not stated)	-75.0*	11.1%	-17.6	.
COc1ccc(-c2cc(C(=O)Nc3ccn(Cc4ccc(C)cc4)n3)no2)cc1OC	.	-8.2%	4.7	.
CCCCNc1c(-c2ccc(OC)c(SC(C)CC)c2)nc2cnccn12 (configuration not stated)	78.7	-17.8%	53.0*	-3.5%
CCCC(CCC)C(N)=O	.	.	57.6*	.
CCCCn1c(SCC(=O)NCc2ccccc2)nc2ccc(N3CCOCC3)cc2c1=O	34.7	-21.3%	34.0*	.
CCSc1cc(C2C(C#N)=C(N)OC(C)=C2C(=O)OC)c(C)o1 (configuration not stated)	-67.2*	-3.8%	-1.3	-1.7%
Brc1ccc(-c2csc(N/N=C/c3ccco3)n2)cc1	36.3	-0.2%	30.1*	-0.1%
C=C1CCN(C(Cc2ccccc2)C(=O)NCc2ccccc2)S(=O)(=O)c2ccccc21 (configuration not stated)	.	-27.3%	.	.
COc1ccc2nc3n(c(=O)c2c1)-c1ccc(Cl)cc1C(=O)NC3Cc1ccc(O)cc1 (configuration not stated)	4.2	17.5%	44.2*	6.3%
CC(C)CN(CCNC(=O)c1cn(C)c2ccc(S(=O)(=O)N3CCCCCC3)cc2c1=O)CC(C)C	.	-6.2%	4.5	.
CN(c1ccccc1)S(=O)(=O)c1ccc(NC(=O)c2ccc(-c3ccccc3)cc2)cc1	19.5	-21.5%	12.5	-8.8%
COc1cccc(CN2CCN(S(=O)(=O)c3ccccc3)CC2)c1OC	2.1	-0.8%	4.4	1.1%
CCc1ccc(S(=O)(=O)c2cn(CC)c3cc(N4CCOCC4)c(F)cc3c2=O)cc1	.	-1.0%	2.7	.
CCOC(=O)C1=C(C)OC(N)=C(C#N)C1c1ccccc1 (configuration not stated)	-12.2	2.1%	-4.0	-12.2%
Fc1ccc(-c2csc3ncnc(N4CCN(c5ccccc5)CC4)c23)cc1	23.1	-8.2%	1.5	9.7%
CCCCC12CN3CC(C)(CN(C1)C3c1c(C)[nH]c(=O)[nH]c1=O)C2=O (configuration not stated)	.	-4.9%	4.4	.
CC(=O)N(CCCN(C)C)Cc1ccccn1	0.0	6.0%	44.2*	2.2%
COc1ccc(CN2CCN(Cc3c[nH]c4ccccc34)CC2)cc1OC	-51.7*	.	-5.2	.
Cn1c(CN2CCCCC2)c(C#N)c2ccccc21	-78.3*	12.6%	-64.5	.
COc1ccc(C(CNC(=O)c2cc3ccccc3cc2OC)N2CCCC2)cc1 (configuration not stated)	-56.2*	-14.6%	-9.6	0.5%
CC(C)(C)c1ccc(C(=O)NC2CCN(Cc3ccccc3)CC2)cc1	-118.3*	15.4%	-8.4	-19.4%
CCc1ccc2c(c1)CCCN2C(=O)c1ccccc1C(=O)O	-67.9*	-13.1%	-50.1	.
C=CCc1ccc(OCCCNCc2ccccc2)c(OC)c1	-78.9*	13.7%	-21.4	-29.5%
COc1ccc(C(=O)OCc2c(-c3ccccc3)ncc3ccccc23)cc1	-50.1*	9.2%	-27.8	-4.8%
COc1cccc2sc3ccc(C#CC4(N)CCCCC4)cc3c(=O)c12	26.4	4.9%	0.0	-28.7%
CCOc1ccc(N/C(C)=C\C(=O)c2ccc3c(c2)OCCO3)cc1	8.0	25.6%	2.5	1.2%
O=C(Oc1ccc(Cl)cc1)c1ccc(COC(=O)c2cnccn2)cc1	6.6	-19.3%	0.6	0.8%
Oc1c(C(c2ccccc2Cl)N2CCN(Cc3ccccc3)CC2)sc2nc(-c3ccco3)nn12 (configuration not stated)	.	-4.3%	-16.8	.
COc1ccc(CC(=O)NCC2COc3ccccc3O2)cc1 (configuration not stated)	0.0	-14.2%	1.6	9.1%
